HIF-2a block = HIF-2a reporter inhibitors, primary screen, luminescence, 786-0 RCC cells; AID 624352, 2012; inhibition, % at 18.8 µM; 360,000 compounds, 0.72% hits; 786-0 RCC cells HIF-2a reporter, luciferase luminescence, overnight;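 active = inhibition of the luminescence signal of 40% or more relative to plate controls, in a single-dose primary screen at 18.75 µM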
Peg3 prom inh = Peg3 promoter-driven luciferase inhibitors, primary screen, cell-based, HeLa, luciferase luminescence; 360,000 compounds, 1.7% hits; HeLa PEG-Prom luciferase reporter, overnight; inhibition, % at 20 µM;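 active = inhibition of at least 50% at 20 µM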
CF NFkB block = inhibitors of PAF-induced NF-kB signaling, primary screen, cell-based, GFP fluorescence, uHTS | AID 588850, 2011 | KKLEB NF-kB-GFP reporter, GFP fluorescence overnight | 360,000 compounds, 0.86% hits | inhibition, % at 5 µM;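 active = at least 50% inhibition at 5 µM, scaled per plate between neutral and stimulator controls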;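 also: PAF is a Pseudomonas aeruginosa culture filtrate used as stimulus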
TWEAK-Fn14 inh = inhibitors of TWEAK-Fn14 signaling, primary screen, luciferase reporter cells, uHTS. TWEAK-stimulated Fn14 reporter cells, luciferase luminescence, 8 h. inhibition, % at 10 µM. 360,000 compounds, 2% hits. AID 1159606, 2016; in the data active = inhibition above about 50%
TROY signal inh = inhibitors of TROY-driven NF-kB signaling, primary screen, Q293 LMP1-TROYcd cells, NF-kB luciferase, uHTS; Q293 LMP1-TROYcd NF-kB luciferase reporter, 4 h; inhibition, % at 10 µM; 360,000 compounds, 0.98% hits;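 active = compounds whose plate-normalised and pattern-corrected inhibition of the luciferase reporter signal at the single screening dose is 50% or more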
KKLEB tox = cytotoxicity in KKLEB CF airway cells, primary screen, cytotoxicity control for CF NF-kB inhibitor project, cell-based, uHTS, fluorescence assay plates; activity change (cytotoxicity), % at 5 µM; AID 602141, 2011; 360,000 compounds, 0.36% hits; KKLEB CF airway cells viability, ATPlite luminescence, overnight; stronger effect = lower value; cells stimulated with P. aeruginosa culture filtrate;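 active = corrected activity change at or below -50% at 5 µM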
Large screens that a line does not name were inactive. A selection: hits, their analogues and other compounds. The true share with any hit is near 4%.

Fc1ccc(-n2cnnn2)c(F)c1	none
COc1ccc(C[C@H]2CN3C(=NC[C@@H]3C(C)C)N2CCNC(=O)CCC2CCCCC2)cc1	none
COc1ccc(NC(=O)CSc2ccccc2)c(OC)c1	none
CN(C)CCCNc1ncnc2sc(-c3ccccc3)cc12	Peg3 prom inh 71
CC1CCN(S(=O)(=O)c2ccc(C(=O)Nc3ccccc3-c3nc4ccccc4[nH]3)cc2)CC1	none
CCOC(=O)c1sc(NC(=O)c2cccs2)cc1C	none
Cc1ccc(C(=O)Nc2ccncc2)c(C)c1	none
COCC(=O)N(C)C[C@H]1Oc2ncc(C#C[C@H](C)O)cc2C(=O)N([C@@H](C)CO)C[C@H]1C	none
Cc1ccc(CCNC(=O)c2nnc(CS(=O)(=O)c3ccccc3)o2)cc1	Peg3 prom inh 62
O=C(c1ccc(S(=O)(=O)c2ccccc2Cl)c([N+](=O)[O-])c1)N1CCCCCC1	TWEAK-Fn14 inh 66
COc1ccc(C(C(=O)NC2CCCCC2)N(Cc2cccs2)C(=O)Cc2c[nH]c3ccccc23)cc1 (configuration not stated)	TWEAK-Fn14 inh 65
CCCCCCCn1c(=O)c(C(=O)OC)c(N)c2ccccc21	TWEAK-Fn14 inh 51
COc1ccc(-c2c(-c3cc(OC)cc(OC)c3)sc3ccc(OC)cc23)cc1	none
O=C(NCCCn1ccnc1)C(Cc1ccccc1)N1C(=O)c2ccccc2C1=O (configuration not stated)	none
Cc1ccc2nc(COc3ccc(Cl)cc3)cc(=O)n2c1	none
CCOC(=O)c1c(C)oc2c1C(=O)c1ccccc1C2=O	CF NFkB block 76
C=CCN1C(=O)NC(c2ccc(OC)cc2)(C(F)(F)F)S/C1=C(\C#N)c1nnc(N2CCOCC2)n1-c1ccccc1 (configuration not stated)	TWEAK-Fn14 inh 50.1
NCCOc1ccc(C23CC4CC(CC(C4)C2)C3)cc1	Peg3 prom inh 101
COc1ccc(-c2sc3ccc(OC)cc3c2-c2ccc(OCCN3CCOCC3)cc2)cc1	none
COC(=O)C1=C(C)N(C)C(=S)NC1c1ccc(OC)cc1OC (configuration not stated)	none
CCN(CC)c1cccc(OCC(=O)N2c3ccccc3CC2C)c1 (configuration not stated)	none
COCCCN1CN(S(=O)(=O)c2ccc(Cl)cc2)c2nc3ccccc3nc21	none
O=C(Cn1nc(C(=O)O)c2ccccc2c1=O)NCCC1=CCCCC1	none
c1ccc(-c2ccc(-c3nc(-c4ccccn4)no3)cc2)cc1	HIF-2a block 83, Peg3 prom inh 97, TWEAK-Fn14 inh 106, TROY signal inh 89, KKLEB tox -78
Cc1cccc(NC(=O)COC(=O)C2COc3ccccc3O2)c1C (configuration not stated)	none
Cc1ccc(C(=O)Sc2cccccc2=O)cc1	Peg3 prom inh 103, TWEAK-Fn14 inh 102
C=CCn1cnc2c(nnn2-c2ccc(C)c(C)c2)c1=O	none
CC(C)C[C@H]1CNC(=S)N1C[C@H]1CCCN1C[C@H](CC(C)C)N1C[C@H](Cc2ccc(O)cc2)N(CC2CCCCCC2)C1=S	Peg3 prom inh 87
O=C(Nc1nnc([C@H]2C[C@H](O)[C@@H](CO)O2)s1)c1cccc(C(F)(F)F)c1	none
COc1ccc(/C=C(/C(=O)c2cccs2)N2C=CC=CC2=C(C#N)C#N)cc1	Peg3 prom inh 94
CC(=O)C1=C(C)N=c2s/c(=C/c3ccc4c(c3)OCO4)c(=O)n2C1c1ccc(N(C)C)cc1 (configuration not stated)	none
CC(C)c1nnc(NC(=O)c2ccc3c(c2)OCO3)s1	TWEAK-Fn14 inh 73
CCOc1cc(C(=O)NC)cc(OCC)c1OCC	none
CCCCCCCC/C=C\CCCCCCCC(=O)O	none
O=C(Nc1nc(-c2ccccn2)cs1)C1CC(=O)N(c2ccc3c(c2)OCCO3)C1 (configuration not stated)	TWEAK-Fn14 inh 70
NC(COCc1ccccc1)c1csc(NC(=O)Nc2cccc(Cl)c2)n1 (configuration not stated)	Peg3 prom inh 96
O=C(COC(=O)CCN1C(=O)/C(=C\C=C\c2ccccc2)SC1=S)Nc1ccc(Br)cc1	HIF-2a block 58
O=C1C2CC=CCC2C(=O)N1c1ccc(NCCc2ccc(O)cc2)c([N+](=O)[O-])c1 (configuration not stated)	TWEAK-Fn14 inh 57
CCN(CC)CCCNC(=O)CSc1c2c(nc3cc(Cl)ccc13)CCCC2	Peg3 prom inh 96
CCCOC(=O)CN1C(=O)c2ccccc2C1=O	TWEAK-Fn14 inh 82 (no result: TROY signal inh)
Cc1snc(S(=O)(=O)/C(C#N)=N\Nc2ccccc2)c1C#N	none
CC(=O)c1ccc(-n2nnnc2SCC(=O)Nc2sc(C)c(C)c2C#N)cc1	none
COc1ccccc1OC(=O)CCN1c2ccccc2Sc2ccccc21	none
Cc1ccc(S(=O)(=O)c2c(C)cc(C)nc2Oc2cccc(C)c2C)cc1	TWEAK-Fn14 inh 72
CC(=O)Nc1cc(-c2cccc(NS(C)(=O)=O)c2)cn2c(-c3cccc(C(C)=O)c3)cnc12	none
CCOc1ccccc1N1CCN(C(=O)c2cc(S(=O)(=O)N(C)C)ccc2N2CCCC2)CC1	none
O=C(Nc1nnc(C2CC2)s1)C1CC(=O)N(c2ccc3c(c2)OCCO3)C1 (configuration not stated)	TWEAK-Fn14 inh 78, TROY signal inh 51
CCCCC1C(=O)CC[C@H]2[C@@H]1CC(=O)[C@@H]2C/C=C\CCCC(=O)O (some centres not stated)	KKLEB tox -100.5
O=C(Nc1ccc(CN2CCOCC2)cc1)c1cc2ccccn2n1	TWEAK-Fn14 inh 87, TROY signal inh 69
O=C(/C=C\c1ccco1)Nc1nc(-c2ccccc2)cs1	none
O=Cc1ccc(OCc2cccc(C(F)(F)F)c2)cc1O	none
c1csc(CCNc2ncnc3sc4c(c23)CCC4)c1	TWEAK-Fn14 inh 61, TROY signal inh 54
CCCCN(C)C(=S)Nc1ccc2nc3n(c(=O)c2c1)CCCCC3	none
O=C1N(c2ccccc2)C[C@@H]2C[C@@H](c3cccs3)N3CCC[C@@]123	Peg3 prom inh 73
O=C(N/N=C/c1cc(Br)cc(Br)c1O)c1cccc(S(=O)(=O)N2CCOCC2)c1	Peg3 prom inh 55
COc1ccccc1NC(=O)c1oc2ccccc2c1C	none
c1ccc2c(c1)Oc1ccccc1S2	none
O=C(Nc1ccc(Cl)cn1)c1ccc2c(Cl)c3c(nc2c1)CCC3	TWEAK-Fn14 inh 51, TROY signal inh 60
CC(=O)Nc1cccc(NC(=O)C2CCCN2C(=O)Nc2cccc(C)c2)c1 (configuration not stated)	none
O=C(OCCN1C(=O)c2cccc3c(N4CCOCC4)ccc(c23)C1=O)c1ccc(Cl)cc1	TWEAK-Fn14 inh 66
CCOc1ccc(-c2cn3ccccc3n2)cc1	TWEAK-Fn14 inh 62, KKLEB tox -51
CCC(c1nnnn1Cc1ccco1)N1CCN(c2cc(Cl)ccc2C)CC1 (configuration not stated)	none
Cc1ccc(N(CC(=O)NCC(O)c2ccccc2)S(=O)(=O)c2ccc(C)cc2)cc1 (configuration not stated)	none
COc1ccc(-c2nc(-c3ccc(NC(=O)c4ccncc4)cc3)no2)cc1OC	Peg3 prom inh 98.8, TWEAK-Fn14 inh 94.4, TROY signal inh 66.6
COc1cc(C(=O)Nc2ccc3c(c2)Cc2cc(NC(=O)c4cc(OC)c(OC)c(OC)c4)ccc2-3)cc(OC)c1OC	CF NFkB block 68, KKLEB tox -77
Cc1ccc(OCC(=O)N2CCN(C(=O)c3ccco3)CC2)cc1	none
